Pf growth 48h = inhibits P. falciparum growth in the first generation, 48 h. P. falciparum luciferase growth in erythrocytes, 48 h. Potency, µM (doses to about 28.7 µM), actives largely listed as inhibitors. 5.9% of 310,000 active
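First compound was added to culture medium, then infected red cells at 0.1% parasitemia and 2% hematocrit (final). After incubation at 37 C under 5% CO2, luciferase detection reagent was dispensed and light output recorded.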
HCMV antiviral = blocks human cytomegalovirus replication; HFF cells, HCMV-luciferase reporter, 72 h; hits give low values; activity change, negative = inhibition, % at 57.5 µM; 4.5% of 410,000 active; in the data active = activity change below about -60%; inconclusive = no clear call, values can overlap the other calls; inactive = above about -39%
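Cell-based, HFFs, 1000 cells/well, 16 h 37C; cpds in DMSO + HCMV-luc, MOI 1 PFU/cell; 72 h 37C; OneGlo luminescence after 5 min RT; norm. to buffer vs Salinomycin 10uM.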
HCV inhibitor = inhibitors of hepatitis C virus infection; Huh7.5.1 HCVcc-Cre infection, luciferase reporter, 44 h; Potency, µM (titrated, usually from 41.8 µM), most hits filed as inhibitors; 3.4% of 340,000 active
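Infectious HCVcc-Cre (~0.5 moi) was added to cells just after compound, with cells seeded 4 h earlier at 1,000 per well. Luciferase activity after 44 h culture reported infection; substrate was incubated 15 min at room temperature before reading.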
Pf growth 96h = inhibits malaria parasite growth, 96 h | P. falciparum luciferase reporter growth, 96 h | Potency, µM (titrated, usually from 28.7 µM), actives largely listed as inhibitors | 6.9% of 320,000 active
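Two parasite generations (96 h, 37 C, 5% CO2) of compound exposure in infected erythrocytes (0.05% parasitemia, 2% hematocrit). Luciferase-reporter P. falciparum; decreased luminescence indicates inhibited growth, aimed at apicoplast-acting delayed death.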
Numbers stand for hits; 0 = inactive; ? = inconclusive; - = no result shown; [ ] = remark or other dose. Shown are actives, neighbours in structure and some others; about 13% of the full set was active somewhere. Unless noted, calls come from the whole dose curve; as a rule, active = well fitted inhibition curve with a large enough effect; inconclusive = small, poorly fitted or top-dose-only effect, or another doubt; inactive = no such curve, though single readings can be large or run the other way.

SMILES	Pf growth 48h	HCMV antiviral	HCV inhibitor	Pf growth 96h
COc1ccc(-n2c(C)cc(C(=O)Cn3c(NCCO)nc4ccccc43)c2C)cc1	0	0	0	10µM
Cc1cc(=O)oc2cc(OCC(=O)OCC(=O)NCCc3ccccc3)ccc12	?	0	0	0
CCOc1nc(NC(C)C)nc(N2CC3CC(C2)c2cccc(=O)n2C3)n1 (configuration not stated)	0	0	0	0
COc1ccc(CN2C(=O)C(O)(CC(=O)c3ccc4c(c3)OCO4)c3ccccc32)cc1OC (configuration not stated)	-	0	0	5.9µM
CCCCOc1ccc(CNC(=S)N/N=C/c2ccc(OC)c(OC)c2)cc1	-	0	0	4.7µM
CCn1c(=O)c(CCC(=O)NCC2CCCO2)c(C)c2c(C)nn(-c3ccc(C)cc3)c21 (configuration not stated)	5.2µM	0	0	0
Cc1ccc2c(c1)c(=O)c1c3n2CCN(C(=O)CCl)C3CC1 (configuration not stated)	-	0	0	5.2µM
CSc1cccc(NC(=O)N2CCN(S(=O)(=O)c3ccc4c(ccn4C)c3)CC2)c1	-	0	-	-
Cc1noc(C)c1NC(=O)N(C)C[C@H]1OCc2cnnn2CCCC(=O)N([C@@H](C)CO)C[C@H]1C	-	0	-	-
CCOC(=O)c1oc2c(c1C)-c1nn(Cc3cccc(Cl)c3)cc1CC2	-	0	-	-
CSC1=NCCN1C(=O)C12CC3CC(CC(C3)C1)C2	9.3µM	0	0	?
COc1ccc(S(=O)(=O)N2CCN(CCOc3ccccc3Cl)CC2)cc1OC	?	0	?	?
CCNC(=S)N/N=C/c1ccc(C#N)cc1	0	-62	?	0
c1ccc(N2CCN(c3ccccc3)C2c2cccnc2)cc1	3.7µM	0	0	0
CCOC(=O)Cc1csc(NC(=S)NC(=O)c2ccc(C)cc2)n1	2.9µM	-96	0	3.7µM
CCOc1ccc(NC(=O)CSc2nc3c(oc4ccccc43)c(=O)n2CCOC)cc1	-	0	-	-
CCOc1ccccc1OCC(=O)Nc1cccc(S(=O)(=O)NC2=NCCCCC2)c1	?	0	?	?
O=C(/C=C/c1cccc([N+](=O)[O-])c1)n1cnc2ccccc21	0	-99	?	0
Cc1cccn2c(=O)c3cc(C(=O)NCc4ccco4)c(=N)n(C(C)C)c3nc12	?	0	?	-
COc1ccc(-n2c(SCC(=O)N3CCc4ccccc43)nnc2-c2c[nH]c3ccccc23)cc1	0	0	0[8.37 µM]	0
CCc1ccc(C2CC(=O)c3c([nH]c(C(=O)OCC4CCCCC4)c3C)C2)cc1 (configuration not stated)	-	0	-	-
O=C1Nc2ccccc2-n2nnnc2C1N1CCN(c2ccc(C(F)(F)F)cn2)CC1 (configuration not stated)	-	0	-	-
Cn1nnnc1SCCNCc1cc(Br)ccc1OCc1ccccc1Cl	-	-69	-	-
CN(C)c1ccc(NC(=O)/C=C/c2ccccc2Cl)cc1	?	0	?	?
CC1(C)c2ssc(=S)c2-c2ccccc2N1C(=O)c1ccco1	?	0	0	1µM
SMILES	Pf growth 48h	HCMV antiviral	HCV inhibitor	Pf growth 96h
COc1ccc(CCNCc2cc3ccc(C)cc3[nH]c2=O)cc1OC	0	0	0	13.1µM
Cn1nnnc1SCCCNCc1cccc(OCc2ccc(F)cc2)c1	-	0	-	-
Cc1ccc(N(C)S(=O)(=O)c2cccc(C(=O)NCC(c3ccco3)N3CCCC3)c2)cc1 (configuration not stated)	9.3µM	0	?	3.3µM
O=C(c1cc2ccccc2oc1=O)N1CCN(c2ccc(Cl)cc2)CC1	-	0	-	-
Oc1ccc(N2CCN(C(c3cccnc3)c3nnnn3Cc3ccccc3)CC2)cc1 (configuration not stated)	?	0	0	?
CC(=O)Oc1ccc(C2C3=C(CC(C)(C)CC3=O)Nc3cc4c(cc32)OCCO4)cc1 (configuration not stated)	0	0	0	?
CCNc1ccc(-c2nc(-c3ccco3)no2)cc1[N+](=O)[O-]	-	0	-	-
Cc1ccccc1CN1C(=O)C(O)(c2c[nH]c3ccccc23)c2cc(Cl)ccc21 (configuration not stated)	-	-93	-	-
O=C(Nc1ccc(F)cc1F)N1CCN(CCc2ccccc2)CC1	2.3µM	0	0	0
O=C(NCC(c1ccco1)N1CCCCC1)c1cccc(S(=O)(=O)Nc2ccccc2Cl)c1 (configuration not stated)	?	0	?	?
Cc1cc(C)c(NC(=O)c2nc3ccccc3nc2N2CCCCC2)c(C)c1	-	0	-	-
C[N+]1(C)[C@@H]2CC(OC(=O)[C@H](CO)c3ccccc3)C[C@H]1[C@@H]1O[C@@H]12 (some centres not stated)	0	0	0[8.37 µM]	0
COc1ccccc1NC(=S)NNC(=O)c1nn(C)cc1Cl	?	0	0	6.6µM
COCCNC(=S)N/N=C/c1ccc(OCc2ccc(C(=O)OC)cc2)c(OC)c1	0	-	0	0
CCOc1ccc(C(=O)c2cn(CC(=O)Nc3ccc4c(c3)OCCO4)c3ccc(F)cc3c2=O)cc1	-	0	-	-
COc1ccc(CCNC(=O)COc2ccc3c(C)cc(=O)oc3c2)cc1OC	0	0	0	2.94µM
O=C(Nc1c(C(=O)N2CCC(N3CCCCC3)CC2)oc2ccccc12)c1c(F)cccc1F	?	0	?	?
COc1ccc(/C=N/N=C2\SCC(=O)N2c2c(C)n(C)n(-c3ccccc3)c2=O)cc1OC	13µM	0	0	?
CCc1ccc(CN(C)C(=O)c2cccc(S(=O)(=O)Nc3ccccc3OC)c2)cc1	10µM	0	0	?
CCC(=O)c1ccc(OC(=O)N(C)c2ccccc2)cc1	0	0	0	0
CCCC(CCC)C(=O)OC1C[C@H]2CC[C@@H](C1)[N+]2(C)C (some centres not stated)	12µM	0	0[8.37 µM]	4.3µM
Cc1nnc2sc(SCc3ccccc3)nn2c1=O	10µM	-	0	?
CCC(CO)Oc1cc(NC(=O)c2ccccc2)c2ncn(C(C)C)c2c1 (configuration not stated)	?	0	?	?
CC(C)(C)CN1C(N)=NC[C@@H]1Cc1ccc(O)cc1	?	0	0	?
O=c1c2ccccc2nc(/C=C/c2ccc(Br)cc2)n1CCCO	?	-71	?	0
Cc1ccc(C(NC(=O)c2ccccc2)C(Cl)(Cl)Cl)cc1 (configuration not stated)	12µM	0	?	?
COc1cccc(CNC(=O)CNS(=O)(=O)c2ccc3nc(C)sc3c2)c1	-	0	-	-
COc1ccc(C(=O)/C=C/Nc2ccc(S(=O)(=O)Nc3cc(OC)nc(OC)n3)cc2)c(OC)c1	1.7µM	0	0	0
O=C(/C=C/c1ccccc1)NCCO	0	-	-	0
CC1CCN(CCCn2c(SCC(=O)Nc3ccccc3Cl)nc3ccccc3c2=O)CC1	0	0	11µM	0

Screens deposited in PubChem BioAssay by National Center for Advancing Translational Sciences (NCATS).
